The results in this text go back to PubChem BioAssay (Tox21).

A number with no mark means an inactive call. Results filed as inconclusive are left out. Activity calls are given as the source filed them. Unless noted, the call rests on the fitted dose curve; in most records, active means well fitted curve in the direction sought with a large enough effect in the repeat runs; inconclusive means weak or mixed curves; inactive means no such curve, though single readings can be large; an effect the other way counts as inactive or inconclusive.

The nature of experiment [1]: qHTS assay to test for compound auto fluorescence at 535 nm (green) in HEK293 cells (AID 720680).
Experiment [2] can be described thus: qHTS assay to test for compound auto fluorescence at 460 nm (blue) in HEK293 cell free culture (AID 720681). The essentials: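 Compounds were added to cell-free DMEM with 10% FBS and fluorescence read directly. The blue channel used 405 nm excitation and 460 nm emission, with triamterene as the reference fluorophore.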
For orientation: In qHTS, concentration-response curves come from the screen itself.

A short description of experiment [3]: qHTS assay to test for compound auto fluorescence at 535 nm (green) in HEK293 cell free culture (AID 720682). In a few lines: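 DMEM + 10% FBS, cell-free; cpd or DMSO pinned in; Ex485/Em535 read; output as fluorescein-equivalent signal.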
A short description of experiment [4]: qHTS assay to test for compound auto fluorescence at 590 nm (red) in HEK293 cell free culture (AID 720683). The essentials: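 Cell-free wells of DMEM with 10% FBS received compound, and intrinsic fluorescence was read at excitation/emission 540/590 nm. Values expressed as equivalence to Rose Bengal sodium.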
Experiment [5] in a line: qHTS assay to test for compound auto fluorescence at 460 nm (blue) in HepG2 cell free culture (AID 720685). In a few lines:
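Compound (23 nL) or DMSO pinned into cell-free MEM with 10% FBS; blue fluorescence read at 405/460 nm excitation/emission, expressed as auto-fluorescence equivalency to triamterene.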

Experiment [6] can be described thus: qHTS assay to test for compound auto fluorescence at 535 nm (green) in HepG2 cell free culture (AID 720686).
Experiment [7] can be described thus: qHTS assay to test for compound auto fluorescence at 460 nm (blue) in HepG2 cells (AID 720687). The essentials: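 HepG2 cells in MEM with 10% FBS, attached overnight at 37 C, were exposed to compound or DMSO for 1 hr at 37 C, 5% CO2. Blue fluorescence was read at 405/460 nm, with triamterene as reference fluorophore.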
The target in experiment [8] is Glucocorticoid receptor (Homo sapiens) (UniProt P04150). Briefly: qHTS assay to identify small molecule agonists of the glucocorticoid receptor (GR) signaling pathway (AID 720691; active means well fitted activation curve with a large enough effect in the signal ratio in the repeat runs, not every such curve was filed as active; the % refers to the signal ratio). In a few lines: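 Agonist mode in a HeLa line carrying a GRE-controlled beta-lactamase reporter. Compounds act for 18 h at 37 C before a 2 h room-temperature FRET substrate step and fluorescence reading.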

The nature of experiment [9]: qHTS assay for identifying genotoxic compounds that show differential cytotoxicity against isogenic chicken DT40 cell lines with known DNA damage response pathways - Rev3 mutant cell line (AID 743014). Further: nearly all actives have a fitted effect of over 55% in size. Further: potency means the concentration at half of the fitted maximal effect.
In experiment [10] the target is Androgen receptor (Homo sapiens) (UniProt P10275). Briefly: qHTS assay to identify small molecule antagonists of the androgen receptor (AR) signaling pathway (AID 743035; active means well fitted inhibition curve with a large enough effect in the signal ratio in the repeat runs, not every such curve was filed as active; the % refers to the signal ratio). In a few lines:
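Antagonism is scored as loss of R1881-driven beta-lactamase reporter expression in HEK293 cells carrying the reporter under a UAS element, after 16 h co-treatment at 37C and a 2 h room-temperature FRET substrate read.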

For experiment [11] the target is unchanged. Briefly: qHTS assay to identify small molecule agonists of the androgen receptor (AR) signaling pathway (AID 743036; active means well fitted activation curve with a large enough effect in the signal ratio in the repeat runs, with a control signal flat, not every such curve was filed as active; the % refers to the signal ratio). The essentials:
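Screening used 2,000 AR-bla HEK293 cells per well, treated 16 h at 37C with test compounds in DMSO alongside positive and DMSO-only controls; beta-lactamase activity was then read by LiveBLAzer B/G FRET fluorescence after 2 h at room temperature.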

The target is the same in experiment [12]. Put plainly: qHTS assay to identify small molecule agonists of the androgen receptor (AR) signaling pathway using the MDA cell line (AID 743040; further: nearly all actives have a fitted effect of over 20% in size). The essentials: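 MDA-kb2 breast carcinoma cells carrying MMTV-luciferase (responsive to AR and GR), plated 5 h then treated 16 h with compounds at 37C, 0% CO2. Read-out was ONE-Glo luminescence after 30 min at room temperature.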

Experiment [13] can be described thus: qHTS assay to identify small molecule antagonists of the androgen receptor (AR) signaling pathway using the MDA cell line - cell viability counter screen (AID 743041; further: nearly all actives have a fitted effect of over 45% in size). The essentials: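 MDA-kb2 AR-luc cells (MMTV-luciferase, AR/GR responsive) treated with compounds plus R1881 agonist for 16 h at 37C. CellTiter-Fluor added at 15.5 h; fluorescence read after 30 min in the same wells.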

In experiment [14] the target is Androgen receptor (Homo sapiens) (UniProt P10275). Briefly: qHTS assay to identify small molecule antagonists of the androgen receptor (AR) signaling pathway using the MDA cell line (AID 743042; further: nearly all actives have a fitted effect of over 55% in size). The essentials: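 MDA-kb2 breast carcinoma cells carrying MMTV-luciferase (AR/GR responsive) were co-treated with compounds and the agonist R1881 for 16 h at 37C. Inhibition read as ONE-Glo luminescence; CellTiter-Fluor fluorescence measured in parallel for cytotoxicity.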

Experiment [15] in a line: qHTS assay to test for compound auto fluorescence at 590 nm (red) in HepG2 cell free culture (AID 720684). In a few lines: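 Compound was pinned into wells holding MEM with 10% FBS and no cells, and red fluorescence was read at Ex/Em 540/590 nm. Signal is expressed as auto fluorescence equivalency relative to Rose Bengal sodium.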
Experiment [16] deals with Glucocorticoid receptor (Homo sapiens) (UniProt P04150). Briefly: qHTS assay to identify small molecule antagonists of the glucocorticoid receptor (GR) signaling pathway (AID 720692; active means well fitted inhibition curve with a large enough effect in the signal ratio in the repeat runs, not every such curve was filed as active; the % refers to the signal ratio). In a few lines:
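Cells plated, rested 4 h at 37 C/5% CO2; compounds in DMSO pin-transferred; dexamethasone added to 5 nM final; 18 h at 37 C; B/G FRET substrate added, 2 h room temperature; fluorescence measured.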

Experiment [17] can be described thus: qHTS assay to identify small molecule antagonists of the glucocorticoid receptor (GR) signaling pathway - cell viability counter screen (AID 720693). Further: nearly all actives have a fitted effect of over 55% in size.
The nature of experiment [18]: qHTS assay for identifying genotoxic compounds that show differential cytotoxicity against isogenic chicken DT40 cell lines with known DNA damage response pathways - wild type cell line (AID 743012). Further: nearly all actives have a fitted effect of over 60% in size. Further: potency means the concentration at half of the fitted maximal effect. The essentials:
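Cells (DT40 wild type, 300/well) are treated with DMSO-dissolved compounds after a ~0.5 h pre-incubation and kept 40 h at 37 C/5% CO2. Viability is then measured by CellTiter-Glo luminescence following 30 min at room temperature.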

Experiment [19] is described as follows: qHTS assay for identifying genotoxic compounds that show differential cytotoxicity against isogenic chicken DT40 cell lines with known DNA damage response pathways - Rad54/Ku70 mutant cell line (AID 743015). Further: nearly all actives have a fitted effect of over 60% in size.
Experiment [20] in a line: qHTS assay to identify small molecule antagonists of the androgen receptor (AR) signaling pathway - cell viability counter screen (AID 743033; further: nearly all actives have a fitted effect of over 45% in size).
On the % scale 0 is the no-effect control and ±100 the full control effect.

Chain of Glucocorticoid receptor (Homo sapiens) (P04150 whole entry, looked up): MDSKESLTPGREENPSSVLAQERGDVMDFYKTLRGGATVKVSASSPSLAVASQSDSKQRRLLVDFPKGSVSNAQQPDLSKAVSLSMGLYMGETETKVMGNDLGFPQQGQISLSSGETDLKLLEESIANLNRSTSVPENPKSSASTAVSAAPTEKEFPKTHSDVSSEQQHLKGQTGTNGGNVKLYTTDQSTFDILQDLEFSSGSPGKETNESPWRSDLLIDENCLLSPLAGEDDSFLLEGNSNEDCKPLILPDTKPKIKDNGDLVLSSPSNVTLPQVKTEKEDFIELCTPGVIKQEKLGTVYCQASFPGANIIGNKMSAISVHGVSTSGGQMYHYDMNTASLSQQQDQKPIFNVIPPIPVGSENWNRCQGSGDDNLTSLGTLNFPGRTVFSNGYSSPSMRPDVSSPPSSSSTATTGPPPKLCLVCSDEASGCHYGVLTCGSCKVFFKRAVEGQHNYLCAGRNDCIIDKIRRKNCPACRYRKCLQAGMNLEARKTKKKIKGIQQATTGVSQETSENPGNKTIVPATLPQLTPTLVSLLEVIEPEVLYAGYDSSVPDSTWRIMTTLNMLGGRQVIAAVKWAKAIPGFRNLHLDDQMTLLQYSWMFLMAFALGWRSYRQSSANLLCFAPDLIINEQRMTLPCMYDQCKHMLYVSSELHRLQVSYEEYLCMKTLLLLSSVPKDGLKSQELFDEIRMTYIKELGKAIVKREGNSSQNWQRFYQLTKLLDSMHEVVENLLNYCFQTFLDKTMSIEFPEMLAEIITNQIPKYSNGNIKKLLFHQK
Chain of Androgen receptor (Homo sapiens) (P10275 whole entry, looked up): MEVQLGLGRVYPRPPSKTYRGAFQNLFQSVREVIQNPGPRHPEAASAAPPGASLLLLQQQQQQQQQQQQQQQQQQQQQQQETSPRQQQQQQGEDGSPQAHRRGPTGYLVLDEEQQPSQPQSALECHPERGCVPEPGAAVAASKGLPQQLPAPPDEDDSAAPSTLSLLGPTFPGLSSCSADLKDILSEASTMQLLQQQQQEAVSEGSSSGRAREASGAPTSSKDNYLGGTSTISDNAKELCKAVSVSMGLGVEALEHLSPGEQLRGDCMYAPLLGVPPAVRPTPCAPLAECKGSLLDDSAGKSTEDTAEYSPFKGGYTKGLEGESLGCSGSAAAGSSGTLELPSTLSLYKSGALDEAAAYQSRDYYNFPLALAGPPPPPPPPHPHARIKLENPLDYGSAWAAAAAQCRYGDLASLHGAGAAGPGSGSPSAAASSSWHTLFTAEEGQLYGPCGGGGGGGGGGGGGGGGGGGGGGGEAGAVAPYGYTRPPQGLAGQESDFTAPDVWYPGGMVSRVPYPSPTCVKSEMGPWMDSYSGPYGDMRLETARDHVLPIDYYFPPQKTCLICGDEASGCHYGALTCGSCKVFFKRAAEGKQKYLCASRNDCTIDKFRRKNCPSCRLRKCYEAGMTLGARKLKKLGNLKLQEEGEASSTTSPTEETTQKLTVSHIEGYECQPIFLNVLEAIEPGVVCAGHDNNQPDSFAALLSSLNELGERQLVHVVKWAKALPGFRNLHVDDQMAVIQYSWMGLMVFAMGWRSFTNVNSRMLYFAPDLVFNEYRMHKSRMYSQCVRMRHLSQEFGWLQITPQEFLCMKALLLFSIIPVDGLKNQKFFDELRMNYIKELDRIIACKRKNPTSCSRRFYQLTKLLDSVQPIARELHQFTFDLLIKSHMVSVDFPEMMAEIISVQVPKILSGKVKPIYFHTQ

In the case of `COC(=O)C1=C(C)NC(C)=C(C(=O)OC(C)C)C1c1cccc2nonc12` (stereo not drawn), the fluorescence, % of fluorescein in experiment [1] was -0.0539% [at 18.6 µM]. In addition, the fluorescence, % of fluorescent control in experiment [2] was 0.0173% [at 18.6 µM]; in experiment [4], -0.0484% [at 18.6 µM]; in experiment [5], -0.0347% [at 18.6 µM]; in experiment [7], 0.0339% [at 18.6 µM]. Further, the activity change in experiment [3] is 0.0719% [at 18.6 µM]. The fluorescence, % of fluorescein control in experiment [6] is -0.0109% [at 18.6 µM]. For the same compound, the Potency entry in [8], in [9], in [10], in experiment [12] and in [13] was “inactive” each time. Moreover, the call in [11] and in experiment [14] was inactive.

Turning to `CCN(C=O)CC`, the call in experiment [1], in experiment [2], in experiment [4], in experiment [15], in experiment [5] and in experiment [6] was inactive. Besides, the compound was classed as inactive in experiment [7], in [17] and in experiment [20]. The Potency entry in experiment [8], in experiment [16], in experiment [18], in experiment [9], in experiment [19] and in experiment [13] was “inactive” in each case.

For the compound `CCOC(=O)c1cnc2c(cnn2CC)c1NN=C(C)C`, the outcome in experiment [1], in experiment [2], in [3], in [4], in [5] and in experiment [6] was inactive. Also, the compound was classed as inactive in experiment [17] and in experiment [20]. Also, the Potency result in [13] was “inactive”.

For `C=CC(=O)OCCCl`, the compound was called inactive in [1], in experiment [2], in [3], in [4], in experiment [5] and in experiment [6]. For the same compound, the compound was classed as inactive in experiment [7] and in experiment [20]. Also, the Potency entry in experiment [13] is “inactive”.

For `CCCCCCCCCC[N+](C)(C)[O-]`, the call in experiment [1], in experiment [2], in experiment [3], in [4], in experiment [5] and in experiment [6] was inactive. In addition, the call in experiment [7], in [17], in experiment [20] and in experiment [14] was inactive. For the same compound, the Potency result in [8], in [10], in [12] and in experiment [13] was “inactive” in each case. Also, the Potency in experiment [18] is 24.3 µM (active); in experiment [9] it was 13.7 µM (active).

Consider `CCCCN(CCC(=O)OCC)C(C)=O`, for which the result in experiment [1], in experiment [2], in experiment [3], in [4], in experiment [5] and in experiment [6] was inactive. The outcome in [7] and in experiment [20] was inactive. In addition, the Potency entry in experiment [8], in experiment [16], in experiment [18], in experiment [9], in [19] and in [13] was “inactive” each time.

In the case of `CCC(C(=O)NC(=O)NC(C)=O)c1ccccc1` (stereo not drawn), the outcome in experiment [1], in [2], in experiment [4], in experiment [5], in experiment [6] and in experiment [7] was inactive. Also, the result in experiment [17] and in experiment [20] was inactive. Besides, the Potency entry in experiment [8], in experiment [16], in experiment [18], in [9], in experiment [19] and in experiment [13] was “inactive” throughout.

In the case of `CN1C(C)(C)CC(O)CC1(C)C`, the compound was called inactive in experiment [1], in experiment [2], in experiment [4], in [15], in experiment [5] and in experiment [6]. For the same compound, the call in experiment [7], in experiment [17] and in experiment [20] was inactive. Further, the Potency entry in experiment [19] and in [13] was “inactive” in each case.

For `CCCc1ncc(C[n+]2ccccc2C)c(N)n1`, in experiment [1], the fluorescence, % of fluorescein was -0.083% [at 18.6 µM]. For the same compound, the fluorescence, % of fluorescent control in experiment [2] is -0.136% [at 18.6 µM]; in experiment [4], 0.0061% [at 18.6 µM]; in experiment [5], 0.0057% [at 18.6 µM]; in experiment [7], -0.0148% [at 18.6 µM]. Besides, the fluorescence, % of Rose Bengal in experiment [15] is -0.0113% [at 18.6 µM]. The fluorescence, % of fluorescein control in experiment [6] is 0.0635% [at 18.6 µM]. Further, the Potency result in experiment [8], in experiment [16], in experiment [9], in [19] and in experiment [13] was “inactive” each time. Moreover, the compound was classed as inactive in experiment [20].

For `Cc1cccc(C)c1NC(=O)CC12CCCN1CCC2`, the compound was called inactive in experiment [1], in [2], in experiment [4], in [15], in [5] and in experiment [6]. Besides, the call in experiment [7] and in [17] was inactive. In addition, the Potency entry in experiment [8], in [16], in [9], in [19] and in experiment [13] was “inactive” in each case.
